# Measured values published in PubChem BioAssay (EPA / NIEHS).
# Records with an inconclusive call do not appear. Activity calls are given as the source filed them. How the source made its calls, unless noted: active means hit-call score of the fitted dose curve at least 0.9, where 1 is the maximum; inconclusive means response in the unintended direction; inactive means score below 0.9.
# Key:
# [1] = CEETOX_H295R_OHPREG_noMTC: CeeTox H295R High-throughput Steroidogenesis Assay for OH-Pregnenolone (OHPREG), maximum tolerated concentration (MTC) filtered results only (AID 2283912; active means hit-call score of the fitted dose curve at least 0.9, where 1 is the maximum; inactive means score below 0.9); settings: actives raise or lower the signal
# Outline: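 Medium 17alpha-hydroxypregnenolone quantified by reverse-phase HPLC-MS/MS after 48 h chemical exposure of forskolin-prestimulated (10 uM, 48 h) H295R, 0.1% DMSO final. Fitting bidirectional relative to DMSO; no maximum-tolerated-concentration filtering applied.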
# [2] = CEETOX_H295R_OHPROG_noMTC: CeeTox H295R High-throughput Steroidogenesis Assay for OH-Progesterone (OHPROG), maximum tolerated concentration (MTC) filtered results only (AID 2283914; active means hit-call score of the fitted dose curve at least 0.9, where 1 is the maximum; inactive means score below 0.9); settings: actives raise or lower the signal
# Outline: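 After 48 h forskolin (10 uM) prestimulation, H295R adrenal cells received test chemical in 0.1% DMSO for 48 h. Medium 17alpha-hydroxyprogesterone was MTBE-extracted and measured by HPLC-MS/MS; gain or loss relative to DMSO, no MTT-based MTC filtering.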
# [3] = CEETOX_H295R_PROG_noMTC: CeeTox H295R High-throughput Steroidogenesis Assay for Progesterone (PROG), maximum tolerated concentration (MTC) filtered results only (AID 2283920; active means hit-call score of the fitted dose curve at least 0.9, where 1 is the maximum; inactive means score below 0.9); settings: actives raise or lower the signal
# Outline: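 Progesterone secreted into medium was measured by HPLC-MS/MS after MTBE extraction, following 48 h chemical exposure (0.1% DMSO) of forskolin-prestimulated (10 uM, 48 h) H295R adrenal cells. Gain or loss fitted against DMSO; no MTC filtering.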
# [4] = tested on: Sodium/Iodide Symporter (NIS), SLC5A5 (gene 6528); experiment: CPHEA_Stoker_NIS_Inhibition_RAIU: CPHEA's Radioactive Iodide Uptake (RAIU) Assay for Sodium/Iodide Symporter (NIS) Inhibition, Stoker and Laws Labs (AID 2283841)
# Outline: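 Iodide uptake read as CPM of intracellular 125I (final 329 pM) after 2 h room-temperature exposure in HEPES-buffered HBSS, pH 7.4. Human NIS-expressing HEK293T cells; six concentrations 0.001–100 uM, 0.5% DMSO, normalised to DMSO wells.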
# [5] = CPHEA_Stoker_NIS_Cytotoxicity: Cytotoxicity Assessment for CPHEA's Radioactive Iodide Uptake (RAIU) Assay for Sodium/Iodide Symporter (NIS) Inhibition, Stoker and Laws Labs (AID 2283897);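 on AC50: active means loss of ATP signal versus DMSO meaning cytotoxicity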
# Outline: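 CellTiter-Glo ATP luminescence gauged viability in HEK293T cells expressing human NIS after 2 h chemical exposure. Concentrations ran 0.001–100 uM in 0.5% DMSO; DMSO served as baseline for the loss-of-signal fit.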
# [6] = biological target: human Thyroid hormone Receptor beta (TRb), THRB (gene 7068) (UniProt P10828); experiment: ATG_hTRb_XSP2: Attagene TRANS-FACTORIAL Multi-Species (XSP2) HepG2 Assay for human Thyroid hormone Receptor beta (TRb) (AID 2283840);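 further: actives raise reporter mRNA so potency reflects agonist-like gain of signal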
# Outline: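 HepG2 transiently transfected with a multi-species panel including a human TRb–Gal4 chimera driving Gal4-UAS reporters; medium contained 3 nM 6-alpha-fluorotestosterone and 1.5 nM norgestrel. 24 h dosing; RT-PCR/capillary electrophoresis readout; positive-direction fit vs DMSO.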
# PGR (gene 5241) [7] = biological target: PGR (gene 5241) (UniProt P06401); experiment: TOX21_PR_BLA_Followup_Antagonist_ratio: Tox21 HEK293 Progesterone Receptor (PR) Antagonism Beta-lactamase Follow-Up Assay, Ratio (AID 2283934)
# Outline: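 Read-out: blue/green beta-lactamase FRET ratio (cleaved ch2 over uncleaved ch1), fitted relative to DMSO baseline. Cells: PR-UAS-bla HEK293T, GAL4-UAS reporter, stimulated with 1 nM R5020 final; 16 hr compound exposure, 37C.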
# [8] = TOX21_PR_BLA_Followup_Agonist_viability: Viability Assessment in the Tox21 HEK293 Progesterone Receptor (PR) Agonism Beta-lactamase Follow-Up Assay (AID 2283935);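 further: signal loss means lower viability so actives are cytotoxic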
# Outline: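 Luminescent ATP quantitation (CellTiter-Glo, 30 min, room temperature) in the same wells as the beta-lactamase read, on PR-UAS-bla HEK293T cells exposed to compound for 16 hr at 37C in 2% charcoal-stripped serum.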
# [9] = TOX21_PR_BLA_Followup_Antagonist_viability: Viability Assessment in the Tox21 HEK293 Progesterone Receptor (PR) Antagonism Beta-lactamase Follow-Up Assay (AID 2283936);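 further: cells exposed to compound with R5020 agonist for 16 h; hits lower the luminescence signal meaning cytotoxicity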
# Outline: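 PR-UAS-bla HEK293T cells in medium with 2% charcoal-stripped FBS were treated with compounds plus R5020 for 16 hr at 37C. After the beta-lactamase read, CellTiter-Glo was added to the same wells and luminescence read after 30 min at room temperature.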
# PGR (gene 5241) [10] = biological target: PGR (gene 5241) (UniProt P06401); experiment: TOX21_PR_LUC_Followup_Antagonist: Tox21 HEK293 Progesterone Receptor (PR) Antagonism Luciferase Follow-Up Assay (AID 2283938);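 further: curve fitted upward as signal gain over DMSO baseline despite antagonist label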
# Outline: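 HEK293-PR-A-luc cells, 3,000/well, preincubated 5 h at 37C before compound addition in DMSO; 16 h compound exposure at 37C. ONE-Glo luciferase luminescence read after 30 min at room temperature, fitted relative to DMSO baseline.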
# [11] = TOX21_PR_LUC_Followup_Antagonist_viability: Viability Assessment in the Tox21 HEK293 Progesterone Receptor (PR) Antagonism Luciferase Follow-Up Assay (AID 2283940)
# Outline: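 Read-out: CellTiter-Glo ATP luminescence, loss of signal taken as reduced viability. Cells: HEK293-PR-A-luc, 3,000/well, 5 h settling, then 16 h compound exposure at 37C, 0% CO2.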
# [12] = TOX21_PR_LUC_Followup_Agonist_viability: Viability Assessment in the Tox21 HEK293 Progesterone Receptor (PR) Agonism Luciferase Follow-Up Assay (AID 2283941);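 further: loss of signal means cytotoxicity so actives lower viability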
# Outline: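 Cytotoxicity counter-screen: ATP content by CellTiter-Glo luminescence, loss of signal = reduced viability. HEK293-PR-A-luc, 3,000 cells/well, compound exposure 16 h, 37C.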
# [13] = biological target: Thyroid hormone receptor alpha (Rattus norvegicus) + Thyroid hormone receptor beta (Rattus norvegicus) (UniProt P18113+P63059); experiment: TOX21_TR_LUC_GH3_Antagonist_Followup: Tox21 GH3 Thyroid Hormone Receptor Antagonism Luciferase Follow-Up Assay (AID 2283942)
# Outline: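 Loss of T3-driven (1.0 nM final) reporter activity in GH3 cells was read by ONE-Glo luminescence after 24 h incubation at 37C; 15-point compound series spanned 92 uM to 5nM final, 1,500 cells/well.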
# Sequence of PGR (gene 5241) (P06401 whole entry, looked up, the tested form may be a part): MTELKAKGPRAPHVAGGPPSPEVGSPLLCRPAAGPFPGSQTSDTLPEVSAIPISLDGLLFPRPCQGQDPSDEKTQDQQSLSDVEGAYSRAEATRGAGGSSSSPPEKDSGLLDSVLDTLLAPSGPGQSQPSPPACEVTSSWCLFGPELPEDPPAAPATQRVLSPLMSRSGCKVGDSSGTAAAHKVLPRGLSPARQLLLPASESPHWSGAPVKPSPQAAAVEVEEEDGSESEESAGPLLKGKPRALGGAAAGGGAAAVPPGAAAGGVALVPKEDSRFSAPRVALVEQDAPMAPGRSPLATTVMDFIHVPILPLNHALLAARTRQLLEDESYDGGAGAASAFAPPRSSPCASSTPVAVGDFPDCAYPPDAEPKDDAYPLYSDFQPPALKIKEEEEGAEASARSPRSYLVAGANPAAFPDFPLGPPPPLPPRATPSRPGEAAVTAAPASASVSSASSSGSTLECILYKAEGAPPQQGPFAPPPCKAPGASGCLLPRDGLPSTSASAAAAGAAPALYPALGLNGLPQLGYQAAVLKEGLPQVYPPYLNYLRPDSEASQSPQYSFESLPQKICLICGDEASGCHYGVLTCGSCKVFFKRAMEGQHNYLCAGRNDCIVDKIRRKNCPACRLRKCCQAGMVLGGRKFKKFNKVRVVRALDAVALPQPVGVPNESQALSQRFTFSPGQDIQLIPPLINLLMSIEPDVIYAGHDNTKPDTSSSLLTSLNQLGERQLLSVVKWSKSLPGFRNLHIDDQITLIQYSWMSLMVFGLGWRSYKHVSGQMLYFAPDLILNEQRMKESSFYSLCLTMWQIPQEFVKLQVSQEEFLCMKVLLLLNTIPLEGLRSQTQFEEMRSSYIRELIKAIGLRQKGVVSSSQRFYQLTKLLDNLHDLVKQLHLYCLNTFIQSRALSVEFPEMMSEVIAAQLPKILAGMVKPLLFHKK
# Sequence of human Thyroid hormone Receptor beta (TRb), THRB (gene 7068) (P10828 whole entry, looked up, the tested form may be a part): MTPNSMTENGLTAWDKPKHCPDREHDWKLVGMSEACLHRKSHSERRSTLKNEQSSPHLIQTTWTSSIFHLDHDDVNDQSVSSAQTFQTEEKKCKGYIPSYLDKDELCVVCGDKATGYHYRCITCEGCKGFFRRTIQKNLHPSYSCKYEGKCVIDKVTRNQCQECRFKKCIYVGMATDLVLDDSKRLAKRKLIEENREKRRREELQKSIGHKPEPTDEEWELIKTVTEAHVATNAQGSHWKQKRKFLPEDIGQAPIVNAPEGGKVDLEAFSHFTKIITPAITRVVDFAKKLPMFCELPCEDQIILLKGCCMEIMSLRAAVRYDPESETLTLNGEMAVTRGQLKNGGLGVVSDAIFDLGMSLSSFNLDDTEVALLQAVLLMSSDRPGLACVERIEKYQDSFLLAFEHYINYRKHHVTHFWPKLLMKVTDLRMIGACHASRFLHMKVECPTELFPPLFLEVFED
smiles,measurement,setting,value
O=C(NS(=O)(=O)/C=C/c1ccccc1)c1ccc(F)cc1Cl,AC50,[1],7.49 µM (active)
same,AC50,[2],5.24 µM (active)
same,outcome,[3],inactive
CCOC(=O)COc1ccc2c(c1)CC(NCC(O)c1cccc(Cl)c1)CC2 (centres undefined),outcome,[4],inactive
same,outcome,[5],inactive
Oc1ccc2c(c1)-c1ccccc1C2,outcome,[6],inactive
CC(C)c1cccc(C(C)C)c1N1C(=O)c2ccc(O)cc2C1=O,outcome,[4],inactive
same,outcome,[5],inactive
same,AC50,PGR (gene 5241) [7],15.7 µM (active)
same,outcome,[8],inactive
same,outcome,[9],inactive
same,AC50,PGR (gene 5241) [10],17.3 µM (active)
same,outcome,[11],inactive
same,outcome,[12],inactive
same,outcome,[13],inactive
Fc1ccccc1[C@@H](F)COC1CCC(Nc2ncnc3[nH]ncc23)CC1 (some centres undefined),AC50,[4],89.1 µM (active)
same,AC50,[5],9.92 µM (active)
O=C(O)c1cccc(N(Cc2cccnc2)c2ccc(OC(F)F)c(OC(F)F)c2)c1,outcome,[5],inactive
CC(C)(O)c1coc(S(=O)(=O)NC(=O)Nc2c3c(cc4c2CCC4)CCC3)c1,outcome,[5],inactive
CCCCCCc1ccc(O)cc1O,outcome,[5],inactive
O=C(CCCCCCCCc1cccnc1)N1CCC(C=C(c2ccccc2)c2ccccc2)CC1,outcome,[4],inactive
same,outcome,[5],inactive
O=P(OC(CCl)CCl)(OC(CCl)CCl)OC(CCl)CCl,outcome,[6],inactive
same,outcome,[4],inactive
same,outcome,[5],inactive
same,AC50,PGR (gene 5241) [7],18.2 µM (active)
same,outcome,[8],inactive
same,outcome,[9],inactive
same,AC50,PGR (gene 5241) [10],46.1 µM (active)
same,outcome,[11],inactive
same,outcome,[12],inactive
COc1ccc(/C=C/S(=O)(=O)NC(=O)c2ccc(C)cc2Cl)cc1,outcome,[5],inactive
COCCOc1cc2cc(C(=O)NC3CCN(C(C)C)CC3)n(CC(=O)Nc3ccc(Cl)cn3)c2cn1,outcome,[4],inactive
same,outcome,[5],inactive
